This is a sample that favours compounds with a hit; in the whole collection about 12% have one here.
Arbovirus anti: antivirals against arbovirus infection. arbovirus infection cell-based antiviral screen. inhibition, % at 10 µM. hit rate 0.37% among 200,000; in the data active = inhibition above about 30%
L major viab: reduces viability of Leishmania major promastigotes; resazurin fluorescence viability; AID 1063; inhibition, % at 10 µM; hit rate 9% among 200,000; in the data active = inhibition above about 50%;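 also: promastigotes grown with compound for 44 hours at 28 °C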
CHOP inhibitor: CHOP inhibition in unfolded protein response. CHO-K1 CHOP-promoter luciferase, tunicamycin-induced, 15-18 h. inhibition, % at 10 µM. hit rate 3.8% among 220,000. AID 2732;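 active = compounds that reduced the stress-induced luciferase reporter signal by more than about 70% of percent inhibition, limit read from the data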
WT yeast gro inh: growth inhibition of WT yeast, mitochondrial fusion screen. mitochondrial fusion phenotypic screen, WT strain. inhibition, % at 10 µM. hit rate 2.1% among 190,000; in the data active = inhibition above about 58%; tested in S. cerevisiae
Each line names hits and unclear results; the compound was inactive in the other large screens.

CN(C)CCCN(Cc1ccccc1)C(=S)Nc1cccc(C(F)(F)F)c1	L major viab 60
Cc1cc(C)c2c3c(sc2n1)C(c1cccc(F)c1)C(C#N)=C(N)O3 (configuration not stated)	L major viab 89
Cc1cc(OCC(O)CN2CCN(C)CC2)ccc1C(C)C (configuration not stated)	L major viab 90
O=P(COCCOCCOCP(=O)(c1ccccc1)c1ccccc1)(c1ccccc1)c1ccccc1	none
CC(C)CCNc1nnnc2c1sc1nc(N3CCOCC3)c3c(c12)CC(C)(C)SC3	L major viab 57
O=C(CNC(=O)c1ccccc1F)N/N=C/c1cc(Br)ccc1OC(=O)/C=C/c1ccco1	L major viab 87.2
CCN1C(=O)C(NC(C)=O)c2cc(OC)ccc21 (configuration not stated)	none
O=C(CCc1ccccc1)Nc1ncc2c(n1)CCCC2=O	WT yeast gro inh 60
CCCOc1ccc(Cn2cnc3ccccc32)cc1	L major viab 88
O=C(N=C1SCC(=O)N1c1ccccc1Cl)c1ccccc1	WT yeast gro inh 77.5
CC1CC(C)(C)NC(=S)N1CCC(=O)NCc1ccc(Cl)cc1 (configuration not stated)	none
O=C(c1ccccc1)c1cc(-c2ccccc2)on1	CHOP inhibitor 93
CC1CCCN(c2nc(NCc3ccco3)nc(N)c2[N+](=O)[O-])C1 (configuration not stated)	none
CCN(CC)S(=O)(=O)c1ccc(C(=O)N2CCCCC2)cc1	none
Cc1ccc(S(=O)(=O)CCC(=O)OCC(=O)NCc2ccc(Cl)cc2)cc1	none
O=c1[nH]c2cc3c(cc2cc1CN(Cc1cccnc1)C(=S)NCc1ccco1)OCCO3	none
C=CCn1c(C)cc(C(=O)CSc2nc3ccccc3o2)c1C	CHOP inhibitor 74
c1cnc2ccc(C(c3nnnn3C3CCCC3)N3CCN(c4nc5ccccc5s4)CC3)cc2c1 (configuration not stated)	L major viab 89
c1coc(CNc2c3c(nc4ccccc24)CCC3)c1	L major viab 88
OCCN1CCN(CCOc2cccc(Cl)c2)CC1	L major viab 90
Cc1cc(S(=O)(=O)Nc2cc(C)c(O)c(C)c2)c(C)s1	L major viab 100
CCCCCC(=O)NC(=S)Nc1ccc(Cl)cn1	none
CCNC(=O)N1CCN(CCCC(c2ccc(F)cc2)c2ccc(F)cc2)CC1	none (no result: Arbovirus anti, L major viab, WT yeast gro inh)
O=C(O)c1cc2nc(-c3ccccc3)cc(-c3ccccc3)n2n1	none
N#Cc1c(Nc2ccc(F)cc2)sc(C(=O)c2ccccc2)c1N	none
Cc1cccc2cc(CN(Cc3nnnn3C3CCCCC3)C3CCCC3)c3nnnn3c12	L major viab 50.2
CN(c1ccccc1)S(=O)(=O)c1ccc(C(=O)Nc2nnc(C3CC3)s2)cc1	none (no result: Arbovirus anti, L major viab, WT yeast gro inh)
CC(C)N(C(=O)COC(=O)c1cncc(Br)c1)C(C)C	none
FC(F)(F)c1cccc(OCCN2CCN(Cc3ccccc3)CC2)c1	L major viab 76
COc1cc(/C=C/C(=O)N2CCCc3ccccc32)cc(OC)c1OC	L major viab 50
COc1ccc(NS(=O)(=O)c2ccc(C)c(NC(=O)c3ccc(C)c(S(=O)(=O)N4CCOCC4)c3)c2)cc1	none
CN1CCN(C2=C(Cl)C(=O)N(C3CCCCC3)C2=O)CC1	L major viab 95
CCOC(=O)c1c(NC(=O)OC)sc(C(=O)N(C)C)c1C	WT yeast gro inh 71
COc1n[nH]c(C(=O)Nc2cc(Cl)ccc2Cl)c1[N+](=O)[O-]	L major viab 88.7
CS(=O)(=O)N(Cc1ccc(C(=O)Nc2ccccc2Sc2ccccc2)cc1)c1ccccc1	CHOP inhibitor 76.6
CCOc1cccc2sc(N(CCCN(C)C)C(=O)c3ccc(S(=O)(=O)N(C)c4ccccc4)cc3)nc12	L major viab 88.3
C#CCOc1ccc(Br)cc1/C=N/O	none
Cc1cc(C)cc(OCC(=O)OCC(=O)N2CC(=O)Nc3ccccc32)c1	none
O=C(O)/C(=C\c1ccco1)NC(=O)c1cccc2ccccc12	none (no result: WT yeast gro inh)
O=c1cc(CN2CCN(c3ccccn3)CC2)nc2sccn12	none
Cc1cccc(CSc2nn3c(=O)c(C)nnc3s2)c1	Arbovirus anti 40
O=C1NCCN/C1=C\C(=O)c1ccc(Cl)cc1	none (no result: Arbovirus anti, L major viab, WT yeast gro inh)
CC(C)CCOc1ccc(/C=C2\CCn3c2nc2cc(C(=O)O)ccc2c3=O)cc1	Arbovirus anti 38, CHOP inhibitor 90
Cc1ccc(-n2nnnc2-c2cnoc2-c2cccc(F)c2)cc1	none
Cc1ccc2nc(-c3ccc(SCC(=O)Nc4ccc5c(c4)OCCO5)nc3)[nH]c2c1	none

Screens deposited in PubChem BioAssay by several laboratories.
